# In the supplement of paper PMC11634586:
# Unmarked numbers belong to inactive results.
# Test system: NCI-H1688
# Experiment: inhibition of cell viability relative to untreated control (fraction); higher = stronger growth inhibition, active = 0.5 or more
# Settings: 30 µM; 24 h
# In short: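 Viability of NCI-H1688 small cell lung cancer cells was assessed with Cell Counting Kit-8 by absorbance at 450 nm, in triplicate, after a 24 h exposure to a natural compound library (TargetMol) at 30 µM at 37°C and 5% CO2. The cells had been seeded at 3 × 10^3 cells/well in 96-well plates 24 h before treatment. Inhibition of cell viability is reported as a fraction, derived from viability normalised against untreated cells.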
row,Structure (SMILES),inhibition of cell viability
1,CC1(C)CC[C@]2(C(=O)O[C@@H]3O[C@H](CO[C@@H]4O[C@H](CO)[C@@H](O)[C@H](O)[C@H]4O)[C@@H](O)[C@H](O)[C@H]3O)CC[C@]3(C)C(=CC[C@@H]4[C@@]5(C)CC[C@H](O[C@@H]6OC[C@H](O)[C@H](O)[C@H]6O)[C@@](C)(CO)[C@@H]5CC[C@]43C)[C@@H]2C1 [Asperosaponin Ⅵ],0.0344
2,C[C@H](CCC(=O)O)[C@H]1CC[C@H]2[C@@H]3CC[C@@H]4C[C@H](O)CC[C@]4(C)[C@H]3C[C@H](O)[C@]12C [Deoxycholic acid],-0.113
3,C[C@H]1[C@@H](O)O[C@@H]2O[C@@]3(C)CC[C@H]4[C@H](C)CC[C@@H]1[C@@]24OO3 [Dihydroartemisinin],0.644 (active)
4,COc1cc(OC)c2ccc(=O)oc2c1 [Citropten],-0.00623
5,NCCc1c[nH]cn1 [Histamine],0.233
6,C[N+]1(C)CCCC1C(=O)O (stereo unspecified),0.205
7,C[n+]1cc2c3c(ccc2c2ccc4cc5c(cc4c21)OCO5)OCO3 [Sanguinarine chloride],0.982 (active)
8,O=C(/C=C/C=C/c1ccc2c(c1)OCO2)N1CCCCC1 [Piperine],-0.249
9,COc1ccc(-c2cc(=O)c3c(O)c(OC)c(O)cc3o2)cc1OC [Eupatilin],0.345
10,COc1ccc([C@@H]2CC(=O)c3c(O)cc(O)cc3O2)cc1O [Hesperetin],-0.0748
11,COC(=O)/C=C/c1ccc(O)cc1 [Methyl 4-hydroxycinnamate],-0.109
